Screening data (PubChem BioAssay)
Rows were chosen to be rich in hits. Some 1.1% of all compounds tested hit in one or more screens of this group.
CCHF vOTU inh-1: CCHFV vOTU protease inhibitors, primary screen, biochemical, Pep-AMC substrate, fluorescence; Crimean-Congo hemorrhagic fever virus L polyprotein viral ovarian tumor (vOTU) protease …; inhibition, % at 11.5 µM; hit rate 0.55% among 370,000; note: 0% = vehicle wells with enzyme and 100% = no enzyme wells
RecA intein inh: Mtb RecA intein splicing inhibitors, primary screen, biochemical, fluorescence, HTS; Protein RecA (Mycobacterium tuberculosis (strain ATCC 25618 / H37Rv)), P9WHJ3; cell-free RecA intein splicing; inhibition, % (test concentration not listed); hit rate 0.75% among 290,000; in the data active = inhibition above about 30%; inconclusive = no clear call, values can overlap the other calls;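 note: 0% = vehicle wells and 100% = reference inhibitor control wells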
Target sequence (P9WHJ3 whole entry, looked up): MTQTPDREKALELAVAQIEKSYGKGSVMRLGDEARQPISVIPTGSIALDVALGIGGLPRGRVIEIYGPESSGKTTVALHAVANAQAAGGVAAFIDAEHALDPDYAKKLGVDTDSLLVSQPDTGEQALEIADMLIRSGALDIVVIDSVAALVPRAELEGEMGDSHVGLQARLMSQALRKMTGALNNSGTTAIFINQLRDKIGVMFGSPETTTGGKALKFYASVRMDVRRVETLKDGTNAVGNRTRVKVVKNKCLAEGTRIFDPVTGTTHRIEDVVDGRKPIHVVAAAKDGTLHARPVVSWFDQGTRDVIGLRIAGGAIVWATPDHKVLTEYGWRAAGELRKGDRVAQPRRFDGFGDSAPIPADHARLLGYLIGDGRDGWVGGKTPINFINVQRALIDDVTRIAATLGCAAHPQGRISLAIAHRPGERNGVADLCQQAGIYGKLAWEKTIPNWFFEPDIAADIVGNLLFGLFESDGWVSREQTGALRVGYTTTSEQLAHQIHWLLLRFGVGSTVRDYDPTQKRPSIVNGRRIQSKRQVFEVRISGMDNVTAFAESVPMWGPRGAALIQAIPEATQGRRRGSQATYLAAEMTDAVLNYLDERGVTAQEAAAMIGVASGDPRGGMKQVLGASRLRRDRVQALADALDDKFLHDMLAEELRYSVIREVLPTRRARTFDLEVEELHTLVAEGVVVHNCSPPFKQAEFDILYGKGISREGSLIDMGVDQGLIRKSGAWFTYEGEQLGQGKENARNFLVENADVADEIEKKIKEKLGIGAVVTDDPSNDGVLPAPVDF
Mtb bLac sens: beta-lactam sensitization of Mtb H37Rv, H37Rv; AID 434955, 2010; M. tuberculosis H37Rv growth with meropenem, percent inhibition; inhibition, % at 25 µM; hit rate 0.27% among 330,000; call rule not given here;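 note: growth measured after seven days incubation then overnight dye step; 0% = bacteria only wells and 100% = bacteria with antibiotic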
BJeLR lethal: MLPCN primary cell-based screen for lethality selective to Ras in HRASV12 cells; BJeLR (HRASV12) viability, CellTiter-Glo ATP luminescence, 48 h; inhibition, % (no concentration beside the values); hit rate 0.17% among 300,000; in the data active = inhibition above about 50%; inconclusive = no clear call, values can overlap the other calls
Y pestis TopoI: Yersinia pestis topoisomerase I inhibitors, primary screen, biochemical, cleavage product accumulation, plate reader, single point | DNA topoisomerase I (Yersinia pestis CO92) | Y. pestis Topo-I cleavage product accumulation | activity, % at 10 µM | hit rate 0.064% among 360,000; in the data active = activity above about 50%, passing the limit was not always enough; inconclusive = no clear call, values can overlap the other calls
Mtb BioA inh: M. tuberculosis BioA enzyme inhibitors, primary screen, biochemical, plate reader, single point, HTS; 7,8-diaminopelargonic acid synthase BioA (Mycobacterium tuberculosis); AID 602481, 2012; inhibition, % at 9.99 µM; purified M. tuberculosis BioA enzyme; hit rate 0.096% among 360,000; in the data active = inhibition above about 40%; inconclusive = no clear call, values can overlap the other calls
CCHF vOTU inh-2: CCHFV vOTU protease inhibitors, confirmation, biochemical, Pep-AMC substrate, fluorescence. shares compounds with CCHF vOTU inh-1. Recombinant CCHFV vOTU. inhibition, % at 11.5 µM. hit rate 17% among 1,900. AID 686976, 2013
* marks the source's active call; other numbers are inactive results; u = inconclusive; x = no result given; ! = not active in a repeat. Cut-off read from the data, not from the text of the source, unless noted: active = inhibition above about 30%; inactive = the rest.

SMILES | CCHF vOTU inh-1 | RecA intein inh | Mtb bLac sens | BJeLR lethal | Y pestis TopoI | Mtb BioA inh | CCHF vOTU inh-2
C[C@@H]1CN([C@H](C)CO)C(=O)c2cccc(NC(=O)c3ccc(-c4nccs4)cc3)c2O[C@@H]1CN(C)Cc1ccncc1 | x | x | x | x | x | -3 | x
O=C1Nc2ccccc2N=C(c2ccc3c(c2)OCO3)C1N(C(=O)c1ccc2ccccc2c1)C1CC1 (stereo unspecified) | 32* | x | x | x | x | -3 | -5
Cc1ccc(C(=O)NCC(=O)OCN2C(=O)c3ccccc3C2=O)cc1C | 0 | x | 6 | x | 21 | x | x
Cc1ccc(S(=O)(=O)Nc2ccc3c(c2)C(=O)N([C@H](C)CO)C[C@@H](C)[C@H](CN(C)C(=O)CCC(F)(F)F)OCCCC[C@@H](C)O3)cc1 | x | x | x | x | x | 1 | x
CCCCCC(=O)N1C[C@@H](O)[C@H](n2cc(COC(=O)c3ccccc3)nn2)C[C@@H]1c1ccc(C)cc1 | 13 | x | x | x | 15 | x | x
Cc1ccc(S(=O)(=O)N2[C@@H](c3ccccc3)C(C(=O)O)=CC[C@H]2c2ccc(C(C)C)cc2)cc1 | 30* | x | -1 | x | 4 | 4 | 2
N#Cc1nc(Cc2cccc3ccccc23)oc1N1CCOCC1 | x | x | -2 | 3 | 1 | 0 | x
C=C(C(=O)c1ccccc1)C(CC(=O)c1ccccc1)c1ccccc1 (stereo unspecified) | -3 | -4 | 1 | 10 | -5 | x | x
COc1ccc2nc(N3C(=O)C(O)=C(C(=O)c4ccco4)C3c3ccc(OC)c(OC)c3)sc2c1 (stereo unspecified) | 34* | x | x | x | 19 | 5 | 2
CC(=O)Nc1ccc(-c2nc3cc(Cl)ccc3o2)cc1 | -7 | 2 | -11 | 14 | -3 | -3 | x
CC(=O)NCC(=O)OC(C)C(=O)Nc1ccc(C(C)=O)cc1 (stereo unspecified) | 38* | -2 | 5 | -6 | -7 | 1 | -20
Cc1nnc(N/N=C\c2ccc(-c3cccc(C(=O)O)c3)o2)n1N | 73* | -8 | 1 | -9 | 1 | x | -25
CN1C(=O)C2C(C1=O)C1C=C(CCCO)C2C(c2ccc(CN3CCCC3)cc2)N1Cc1sc2ccccc2c1Cl (stereo unspecified) | x | x | x | x | x | 0 | x
Cc1nn(C)cc1NC(=O)C[C@H]1CC[C@@H]2[C@@H](COc3ccc(NC(=O)C(C)C)cc3C(=O)N2C)O1 | x | x | x | x | x | 12 | x
C[C@H](CO)N1C[C@H](C)[C@@H](CN(C)C(=O)Cc2ccccc2)Oc2cc(C#CC3(O)CCCC3)ccc2S1(=O)=O | x | x | x | x | x | 18 | x
Cc1ccc(S(=O)(=O)N2[C@@H](c3ccc(Cl)cc3)C(C(=O)O)=CC[C@H]2c2ccc(C(C)C)cc2)cc1 | 27 | x | 1 | x | 6 | 9 | x
N#CC1=C(N)N2C(=C(C#N)C13CCN(Cc1ccccc1)CC3)Nc1ccccc12 | -13 | -15 | -7 | 6 | 9 | 2 | x
Cc1cc(C(=O)N/N=C/c2ccc([N+](=O)[O-])s2)c2ccccc2n1 | 31* | -6 | 99 | -14 | -6 | -3 | -6
CC(=O)c1c(C)[nH]c(C(=O)OCC(=O)Nc2ccc([N+](=O)[O-])cc2Cl)c1C | -4 | 2 | -2 | 6 | -12 | x | x
C/C(CC(=O)Nc1ccccn1)=N\NC(=O)c1ccc2ccccc2c1 | 6 | 0 | -5 | 4 | 1 | x | x
Cc1cc2cc(NC(=O)c3ccco3)ccc2[nH]1 | 33* | 5 | 1 | 4 | -2 | 1 | -11
N#C[C@H]1[C@@H](c2ccc(C#CC3CCCCC3)cc2)[C@H](CO)N1C(=O)c1cccc(F)c1 | x | x | x | x | x | -3 | x
COC(=O)c1ccc(-c2nc3cc(Cl)c(N)cc3s2)cc1 | 43* | 3 | -7 | 12 | -5 | -2 | -5
O=C(NC(=S)Nc1ccccc1N1CCCC1)c1ccc(F)cc1 | 32* | 7 | -1 | 0 | 7 | x | 33*
COCCNC(=O)C[C@H]1C=C[C@@H](NC(=O)NC2CCCC2)[C@H](CO)O1 | x | x | x | x | x | 2 | x
SMILES | CCHF vOTU inh-1 | RecA intein inh | Mtb bLac sens | BJeLR lethal | Y pestis TopoI | Mtb BioA inh | CCHF vOTU inh-2
COC(=O)c1ccc(COc2nc(C)cc(C)c2C#N)o1 | 32* | 2 | -7 | -7 | 9 | 0 | -2
CCOc1ccc(Br)cc1S(=O)(=O)Nc1cccc(S(=O)(=O)Nc2ccccc2C(=O)O)c1 | 30* | x | -5 | x | 10 | 0 | -4
C/C=C/c1ccc2c(c1)O[C@H](CN(C)C(=O)C1CC1)[C@@H](C)CN([C@H](C)CO)S2(=O)=O | x | x | x | x | x | 0 | x
O=C(NCc1ccncc1)C1Cc2c(-c3ccccc3Oc3ccccc3)ccnc2O1 (stereo unspecified) | 32* | x | x | x | 41 | 4 | -14
CN(C)CCCNc1cc(O)c2ncccc2c1 | 92* | x | 4 | x | -9 | -13 | 94*
O=C(C1=C(O)C(=O)N(CCN2CCOCC2)C1c1ccccn1)c1cccs1 (stereo unspecified) | 31* | 0 | -5 | 7 | 6 | -1 | -10
O=C(C1CC1)N1C[C@@H]2[C@H](c3ccccc31)[C@H](CO)N2C(=O)c1ccccn1 | x | x | x | x | x | -7 | x
CCCCCCN1C[C@H](n2cc(COC(=O)c3ccccc3)nn2)[C@@H](O)C[C@@H]1c1ccc(Cl)cc1 | 32* | x | x | x | 19 | -3 | 11
COc1ccc(-c2nc3ccccc3nc2-c2ccc(OC)cc2)cc1 | -4 | 2 | 3 | -2 | 44 | 1 | x
O=C(c1nnsc1S(=O)c1ccc(Cl)cc1)N1CCOCC1 (stereo unspecified) | 4 | 26 | x | -4 | 0 | -2 | x
O=C(O)c1ccc(Nc2cc(Cl)c3nonc3c2[N+](=O)[O-])cc1 | 22 | x | -2 | 0 | 5 | 1 | x
CCc1ccc([C@@H]2C[C@H]3[C@@H](CN2S(=O)(=O)c2ccc(C)cc2)C(=O)C[C@@H](c2ccc(C)cc2)N3S(=O)(=O)c2ccc(C)cc2)cc1 | 34* | x | x | x | 9 | -1 | -20
O=c1c(Br)c(Br)cnn1-c1ccccc1 | 12 | x | x | x | -9 | x | x
CC1=C(C(=O)OCC(C)C)C2(O)C(=O)c3ccccc3C2(O)N1 (stereo unspecified) | 30* | 20 | 7 | 3 | 5 | x | -18
COc1ccc(OCC(=O)NC(=S)Nc2ccc3c4c(cccc24)CC3)cc1 | 30* | 0 | 1 | -12 | -1 | -1 | 2
CN1CC[C@@]2(C)c3cc(O)ccc3N(C)[C@@H]12 | 40*! | x | x | x | 2 | 0 | 28
